This is an account of results in PubChem BioAssay (Tox21).

The structures appear in SMILES notation. Where “and” joins values, the source holds several entries; their conditions need not be identical. Equal values may be shown once. Inconclusive results are not listed. Where a structure was tested more than once in an assay, its records may differ in their call. Calls of active or inactive are those of the source. Unless noted, the call rests on the fitted dose curve; in most records, active means well fitted curve in the direction sought with a large enough effect in the repeat runs; inconclusive means weak or mixed curves; inactive means no such curve, though single readings can be large; an effect the other way counts as inactive or inconclusive.

Experiment [1] in a line: qHTS assay to identify small molecule antagonists of the peroxisome proliferator-activated receptor delta (PPARd) signaling pathway - cell viability counter screen (AID 743213). Further: nearly all actives have a fitted effect of over 50% in size. The conditions noted are these: PPARd-bla HEK293H viability, CellTiter-Glo luminescence, 17 h; series mostly up to 62 µM. The essentials: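 PPARd-bla HEK293H cells (3000/well) got compound plus 300 nM L165041 agonist for 17 h at 37 C. Viability in the same wells came from CellTiter-Glo luminescence after 30 min at room temperature.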

Experiment [2] concerns the target Peroxisome proliferator-activated receptor delta (Homo sapiens) (UniProt Q03181). As to the kind of experiment: qHTS assay to identify small molecule antagonists of the peroxisome proliferator-activated receptor delta (PPARd) signaling pathway (AID 743215; active means well fitted inhibition curve with a large enough effect in the signal ratio in the repeat runs, not every such curve was filed as active; the % refers to the signal ratio;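 further: cells stimulated with agonist L165041 at 300 nM final during compound exposure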). The conditions noted are these: HEK293H PPARd-UAS-bla, beta-lactamase FRET ratio, antagonist, 17 h; series mostly up to 62 µM. The essentials: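 Plated HEK293H PPARd-bla cells rested 5 h at 37 C and 5% CO2. Compound, then agonist L165041 at 300 nM final, was added; 17 h at 37 C followed. Substrate loading, 2 h room temperature, fluorescence measured.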

The target of experiment [3] is Bile acid receptor (Homo sapiens) (UniProt Q96RI1). As to the kind of experiment: qHTS assay to identify small molecule antagonists of the farnesoid-X-receptor (FXR) signaling pathway (AID 743217; active means well fitted inhibition curve with a large enough effect in the signal ratio in the repeat runs, not every such curve was filed as active; the % refers to the signal ratio; further: potency means the concentration at half of the fitted maximal effect). The conditions noted are these: HEK293T FXR-UAS-bla, beta-lactamase ratio, CDCA-stimulated, 16 h; series mostly up to 62.6 µM. An outline of the steps: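 Screen of the Tox21 10K library in quantitative HTS format using FXR-UAS-bla HEK 293T reporter cells. Agonist chenodeoxycholic acid, 50 uM final, added with compounds; 16 h incubation at 37 °C; beta-lactamase FRET fluorescence measured.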
Bile acid receptor (Homo sapiens), sequence (Q96RI1 whole entry, looked up): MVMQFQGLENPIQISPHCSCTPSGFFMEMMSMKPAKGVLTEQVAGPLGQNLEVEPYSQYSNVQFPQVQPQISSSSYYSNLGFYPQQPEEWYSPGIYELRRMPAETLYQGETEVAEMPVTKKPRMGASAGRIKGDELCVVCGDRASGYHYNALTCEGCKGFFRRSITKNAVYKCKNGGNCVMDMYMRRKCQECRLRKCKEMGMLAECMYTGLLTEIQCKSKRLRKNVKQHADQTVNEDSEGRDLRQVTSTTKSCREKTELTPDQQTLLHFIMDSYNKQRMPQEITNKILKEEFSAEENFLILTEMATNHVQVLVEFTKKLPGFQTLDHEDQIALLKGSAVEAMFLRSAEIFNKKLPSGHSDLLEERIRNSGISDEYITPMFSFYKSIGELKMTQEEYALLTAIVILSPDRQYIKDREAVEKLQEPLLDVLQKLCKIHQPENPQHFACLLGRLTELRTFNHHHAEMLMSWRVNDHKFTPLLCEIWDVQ

Experiment [4] in a line: qHTS assay to identify small molecule agonists of the farnesoid-X-receptor (FXR) signaling pathway - cell viability counter screen (AID 743218). Further: nearly all actives have a fitted effect of over 45% in size. Further: potency means the concentration at half of the fitted maximal effect. As to conditions: FXR-bla HEK293T viability, CellTiter-Glo luminescence, 16 h; series mostly up to 62.6 µM. The essentials: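 Viability of FXR-bla HEK 293T cells is measured by ATP-based CellTiter-Glo luminescence following 16 h compound treatment at 37 C and a prior 2 h room-temperature beta-lactamase substrate step.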

In experiment [5] the target is Bile acid receptor (Homo sapiens) (UniProt Q96RI1). Kind of experiment: qHTS assay to identify small molecule agonists of the farnesoid-X-receptor (FXR) signaling pathway (AID 743220; active means well fitted activation curve with a large enough effect in the signal ratio in the repeat runs, not every such curve was filed as active; the % refers to the signal ratio). The conditions noted are these: HEK293T FXR-UAS-bla, beta-lactamase FRET ratio, 16 h; series mostly up to 62.6 µM. The essentials: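 FXR-UAS-bla HEK 293T cells carrying a UAS-driven beta-lactamase reporter were plated for 5 h at 37C/5% CO2, then exposed to DMSO-dissolved Tox21 10K compounds for 16 h at 37C. A LiveBLAzer B/G FRET substrate was loaded for 2 h at room temperature before fluorescence reading.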

The nature of experiment [6]: qHTS assay to identify small molecule antagonists of the farnesoid-X-receptor (FXR) signaling pathway - cell viability counter screen (AID 743221; active means well fitted cell-killing curve with a large enough effect in the repeat runs, not every such curve was filed as active; further: nearly all actives have a fitted effect of over 50% in size; further: potency means the concentration at half of the fitted maximal effect). The conditions noted are these: FXR-bla HEK293T viability, CellTiter-Glo luminescence, 16 h; series mostly up to 62.6 µM. The essentials:
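Cytotoxicity is taken from ATP luminescence (CellTiter-Glo, 30 min, room temperature) in FXR-bla HEK 293T cells previously incubated 16 h at 37 C with compound and chenodeoxycholic acid at 50 uM final.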

Experiment [7] is described as follows: qHTS assay to identify small molecule agonists of the vitamin D receptor (VDR) signaling pathway - cell viability counter screen (AID 743224). Further: nearly all actives have a fitted effect of over 50% in size. Further: potency means the concentration at half of the fitted maximal effect. The conditions noted are these: VDR-bla HEK293T viability, CellTiter-Glo luminescence, 16 h; series mostly up to 62.6 µM. The essentials:
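Compounds were pin-transferred onto VDR-bla cells plated 4 h earlier; following 16 h incubation at 37C, cell viability was quantified by CellTiter-Glo luminescence after 30 min at room temperature.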

For experiment [8], the target named is Vitamin D3 receptor (Homo sapiens) (UniProt P11473). Kind of experiment: qHTS assay to identify small molecule agonists of the vitamin D receptor (VDR) signaling pathway (AID 743222; calls by dose curve). As to conditions: HEK293T VDR-UAS-bla, beta-lactamase FRET ratio, 16 h; series mostly up to 63.5 µM. The essentials:
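Fluorescence from cleaved LiveBLAzer B/G FRET substrate served as readout. VDR-bla cells had been treated 16 h at 37C with test compounds in DMSO, following a 4 h settling period, and substrate was loaded for 2 h at RT.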

For experiment [9] the target is unchanged. As to the kind of experiment: qHTS assay to identify small molecule antagonists of the vitamin D receptor (VDR) signaling pathway (AID 743223; active means well fitted inhibition curve with a large enough effect in the signal ratio in the repeat runs, not every such curve was filed as active; the % refers to the signal ratio). As to conditions: VDR-UAS-bla HEK293T, beta-lactamase FRET ratio, 16 h; series mostly up to 61 µM. The essentials:
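Quantitative HTS in VDR-bla reporter cells stimulated with 1alpha,25-dihydroxyvitamin D3, 3 nM final. Compound exposure 16 h, 37C, 5% CO2. Read-out: beta-lactamase FRET substrate fluorescence, 2 h RT.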

The target in experiment [10] is Peroxisome proliferator-activated receptor delta (Homo sapiens) (UniProt Q03181). Kind of experiment: qHTS assay to identify small molecule agonists of the peroxisome proliferator-activated receptor delta (PPARd) signaling pathway (AID 743212; calls by dose curve;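 further: HEK293H cells with PPARd UAS beta-lactamase reporter GeneBLAzer system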). The conditions noted are these: HEK293H PPARd-UAS-bla, beta-lactamase FRET ratio, 17 h; series mostly up to 62.6 µM. The essentials:
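Beta-lactamase reporter read by fluorescence (LiveBLAzer B/G FRET, 2 h, room temperature). Test agents, in DMSO, incubated at 37 C with PPARd-bla HEK293H cells.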

Peroxisome proliferator-activated receptor delta (Homo sapiens), sequence (Q03181 whole entry, looked up): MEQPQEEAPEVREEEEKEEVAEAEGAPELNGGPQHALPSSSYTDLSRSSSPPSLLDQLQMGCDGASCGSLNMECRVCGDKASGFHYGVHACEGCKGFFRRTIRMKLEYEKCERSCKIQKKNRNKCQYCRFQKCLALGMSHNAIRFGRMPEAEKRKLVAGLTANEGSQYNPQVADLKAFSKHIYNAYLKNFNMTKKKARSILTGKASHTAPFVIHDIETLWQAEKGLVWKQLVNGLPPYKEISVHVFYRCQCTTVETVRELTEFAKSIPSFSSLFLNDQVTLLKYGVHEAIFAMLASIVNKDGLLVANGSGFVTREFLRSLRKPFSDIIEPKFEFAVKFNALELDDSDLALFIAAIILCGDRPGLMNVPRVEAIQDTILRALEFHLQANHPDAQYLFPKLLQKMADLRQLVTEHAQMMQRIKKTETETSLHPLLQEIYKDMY
Vitamin D3 receptor (Homo sapiens), sequence (P11473 whole entry, looked up): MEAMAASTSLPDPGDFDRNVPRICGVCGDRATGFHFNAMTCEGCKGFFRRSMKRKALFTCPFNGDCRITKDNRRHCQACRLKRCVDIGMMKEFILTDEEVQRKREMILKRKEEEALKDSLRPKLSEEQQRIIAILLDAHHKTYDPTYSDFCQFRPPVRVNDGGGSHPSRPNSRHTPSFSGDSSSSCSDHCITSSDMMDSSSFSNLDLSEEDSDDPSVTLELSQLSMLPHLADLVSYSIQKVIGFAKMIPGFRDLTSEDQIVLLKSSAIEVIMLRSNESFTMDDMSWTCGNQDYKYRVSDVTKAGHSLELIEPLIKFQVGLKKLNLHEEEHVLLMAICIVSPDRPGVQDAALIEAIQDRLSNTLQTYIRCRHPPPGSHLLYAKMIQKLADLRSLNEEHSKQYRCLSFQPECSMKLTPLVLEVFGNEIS

In the case of `Fc1cccc(Cl)c1CCl`, the Potency entry in experiment [1], in experiment [2], in [3], in experiment [4], in experiment [6] and in [7] was “inactive” in each case. Moreover, in [5], the outcome was inactive.

`CN(C)CCc1c[nH]c2ccc(O)cc12`: the Potency result in experiment [1], in [2], in experiment [3], in experiment [4], in [6] and in experiment [8] was “inactive” each time. In addition, the Potency entry in experiment [9] was “inactive”.

On to `CN(C)CCc1c[nH]c2cccc(O)c12`, for which the Potency result in experiment [10], in experiment [1], in [2], in experiment [4], in experiment [8] and in experiment [9] was “inactive” throughout.

For the compound `Clc1ccc(C(c2ccc(Cl)cc2)C(Cl)(Cl)Cl)cc1`, the Potency result in experiment [10], in experiment [1], in experiment [2], in experiment [4], in experiment [6] and in experiment [8] was “inactive” throughout. The Potency result in experiment [9] is “inactive”. For the same compound, in [5], the outcome was inactive. Besides, the Potency in [7] is 55.3 µM (active) and 43.6 µM (active) and inactive.

`CC(C)OS(C)(=O)=O`: the Potency result in experiment [10], in [1], in experiment [2], in experiment [3], in [4] and in experiment [6] was “inactive” each time. Also, the Potency result in [8] and in [7] was “inactive” in each case. Moreover, in experiment [5], the result was inactive.

As to `Clc1ccc(C(Cl)(Cl)Cl)c(Cl)c1`, the Potency entry in experiment [10], in [1], in experiment [2], in [4], in experiment [6] and in [8] was “inactive” in each case. The Potency result in [9] and in experiment [7] was “inactive” throughout.

Turning to `CC(C)(C)OO`, the Potency result in experiment [10], in experiment [1], in experiment [2], in experiment [4], in [6] and in experiment [8] was “inactive” throughout. Besides, the Potency result in experiment [7] is “inactive”.

On to `Cc1cc(C)c(C2=C(OC(=O)CC(C)(C)C)C3(CCCC3)OC2=O)c(C)c1`, for which the Potency result in experiment [1], in experiment [2], in [3], in experiment [4], in experiment [6] and in [7] was “inactive” in each case. In experiment [5], the outcome was inactive.

Consider `COc1ccc(N)cc1N`, for which the Potency entry in experiment [10], in experiment [4], in experiment [8] and in [9] was “inactive” in each case.

For the compound `N#CCCSCCC#N`, the Potency result in experiment [10], in experiment [1], in experiment [2] and in [7] was “inactive” throughout.

Regarding `CCCCCCCCCCCCCN1CC(C)OC(C)C1` (centres undefined), the Potency entry in experiment [10], in experiment [1], in [2], in [4], in experiment [6] and in [7] was “inactive” each time.

Regarding `CCOP(=S)(OCC)OC(Cl)C(Cl)(Cl)Cl` (centres undefined), the Potency result in experiment [10], in experiment [2], in experiment [6], in experiment [8] and in experiment [7] was “inactive” each time.

As to `COc1cccc(C(=O)CCN[C@@H](C)[C@H](O)c2ccccc2)c1`, the Potency result in [10], in [3], in experiment [4], in experiment [6] and in experiment [8] was “inactive” throughout. For the same compound, the outcome in experiment [5] was inactive. In addition, the Potency in experiment [7] was 33.5 µM (active).

For `CC1(C)C(/C=C(\Cl)C(F)(F)F)C1C(=O)OC(C#N)c1cccc(Oc2ccccc2)c1` (centres undefined), the Potency result in [10], in experiment [1], in [2], in experiment [4], in experiment [8] and in experiment [9] was “inactive” in each case. In experiment [7], the Potency result is “inactive”. In experiment [3], the Potency was 17.7 µM (active). Besides, in [5], the result was inactive.

Turning to `CCCN(CC)CC1COC2(CCC(C(C)(C)C)CC2)O1` (centres undefined), the Potency result in [10], in experiment [1], in experiment [4], in experiment [6], in experiment [8] and in experiment [9] was “inactive” each time. Moreover, the Potency result in [7] was “inactive”.

As to `CC(C)CCCCCOC(=O)c1ccccc1C(=O)OCCCCCC(C)C`, the Potency result in experiment [10], in experiment [1], in [2], in experiment [3], in experiment [4] and in experiment [6] was “inactive” each time. In addition, the Potency entry in experiment [8], in experiment [9] and in [7] was “inactive” in each case. Further, the outcome in experiment [5] was inactive.

In the case of `O=C1NCN(c2ccccc2)C12CCN(CC1COc3ccccc3O1)CC2` (centres undefined), the Potency entry in experiment [10], in experiment [2], in [8], in [9] and in [7] was “inactive” in each case.

On to `C1CCC2CCCCC2C1` (centres undefined), for which the Potency entry in experiment [10], in [1], in [2], in experiment [3], in [4] and in experiment [6] was “inactive” in each case. For the same compound, the Potency entry in experiment [8], in experiment [9] and in [7] was “inactive” each time. Besides, the result in [5] was inactive.

Turning to `COc1cc(C=O)cc2c1[C@H](COC(N)=O)[C@]1(OC(C)=O)ON2C[C@H]2[C@@H]1N2C(C)=O`, the Potency entry in [10], in [1], in [8] and in [7] was “inactive” each time.

With `CC(C)OC(=O)C(O)(c1ccc(Cl)cc1)c1ccc(Cl)cc1`, the Potency entry in experiment [10], in experiment [1], in experiment [2], in experiment [3], in experiment [4] and in [6] was “inactive” throughout. Also, in [8], the Potency result was “inactive”. The outcome in [5] was inactive.

Turning to `CN(C)c1ccc(N=Nc2ccccc2)cc1`, the Potency result in [10], in experiment [1], in experiment [2], in [3], in [9] and in experiment [7] was “inactive” in each case. Also, the outcome in experiment [5] was inactive.

On to `CCCCCCCCCCCCBr`, for which the Potency result in experiment [10], in experiment [1], in experiment [8], in experiment [9] and in [7] was “inactive” in each case. In addition, the Potency in [4] is 13.8 µM (active); in experiment [6], 43.6 µM (active).

Regarding `Nc1ccccc1C(=O)OC/C=C/c1ccccc1`, the Potency result in [10], in experiment [1], in [2] and in [6] was “inactive” in each case. Further, the Potency in experiment [7] is 49.1 µM (active).

As to `ClC1=C(Cl)C2(Cl)C3C(Cl)C=CC3C1(Cl)C2(Cl)Cl` (centres undefined), the Potency result in experiment [10], in experiment [1], in experiment [2] and in experiment [6] was “inactive” throughout. For the same compound, the Potency in experiment [7] is 43.6 µM (active).

Turning to `CCCN(CCC)CCc1c[nH]c2ccccc12`, the Potency result in experiment [10], in [1], in [2], in experiment [3], in experiment [4] and in [8] was “inactive” in each case. Also, the Potency entry in [9] and in experiment [7] was “inactive” in each case.

Consider `Clc1ccc(C(c2ccccc2Cl)C(Cl)(Cl)Cl)cc1` (centres undefined), for which the Potency entry in experiment [10], in [1], in experiment [2], in experiment [6], in [8] and in [9] was “inactive” throughout. Besides, the figures for the Potency in experiment [4] and in [7] were 62.1 µM (active) and 43.9 µM (active), respectively.

For the compound `CC1(C)[C@H](C(=O)O[C@H](C#N)c2cccc(Oc3ccccc3)c2)[C@@H]1/C=C(\Cl)C(F)(F)F`, the Potency result in [10] and in [4] was “inactive” throughout. In [5], the outcome was inactive.

Regarding `c1ccc(Nc2ccc3ccccc3c2)cc1`, the Potency entry in [1], in experiment [2], in experiment [3], in [4], in [6] and in [7] was “inactive” in each case. Besides, the outcome in [5] was inactive.
